Results from PubChem BioAssay (NCATS).
Results filed as inconclusive are left out. Activity calls are given as the source filed them. Unless noted, the call rests on the fitted dose curve; in most records, active means well fitted curve in the direction sought with a large enough effect; inconclusive means small, poorly fitted or top-dose-only effect, or another doubt; inactive means no such curve, though single readings can be large; an effect the other way counts as inactive or inconclusive.

Legend:
[1] = target: Protein phosphatase 1D (Homo sapiens) (UniProt O15297); experiment: RapidFire Mass Spectrometry qHTS Assay for Modulators of WT P53-Induced Phosphatase 1 (WIP1) (AID 1347424);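 further: amount of dephosphorylated VEPPL-S-QETFS peptide product formed by WIP1; series mostly up to about 63 µM; plate controls were DMSO wells for no effect and GSK830371 inhibitor control at 10 µM for full effect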
How it was run: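 10 nM WIP1 preincubated with compounds 1 hr at room temperature in pH 7.5 Tris buffer with 30 mM MgCl2, 1 mM TCEP; 2 uM VEPPL-pS-QETFS phosphopeptide for 5 min, formic acid quench; dephosphorylated product quantified by RapidFire MS against labelled standard.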

[2] = target: Protein phosphatase 1D (Homo sapiens) (UniProt O15297); experiment: Rhodamine-PBP qHTS Assay for Modulators of WT P53-Induced Phosphatase 1 (WIP1) (AID 1347425); further: % of control where 0% means no effect
How it was run: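 5 nM WIP1 + 10 uM Rh-PBP, 50 mM Tris pH 7.5, 30 mM MgCl2, 1 mM TCEP, 0.1 mM EGTA, BSA; cpds pinned, 1 hr RT; + 10 uM phosphopeptide; fluorescence 1-min reads x 11 min; delta = f1 - f0.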

[3] = Primary qHTS for inhibitors of La Crosse Virus (LACV) - induced cell death in SH-SY5Y cells (AID 1508616);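 further: top concentration of the series differs between compounds; 0% = infected DMSO wells and 100% = uninfected DMSO wells; higher means more rescue of cells from virus-induced death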
How it was run: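 Readout was luminescence from ATPLite 1step added after a 6-day LACV infection (0.01 MOI) of SH-SY5Y cells that had received pin-transferred compound 24 hr after seeding.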

[4] = target: Calcium and integrin-binding protein 1 (Homo sapiens) (UniProt Q99828); experiment: Primary qHTS for Identification of Calcium Integrin Binding Protein 1 (CIB1) Competitor (AID 1508620);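 further: GST tagged CIB1 binding a fluorescein labelled alphaIIb integrin peptide tracer; top concentration of the series differs between compounds; on the % scale 0 is the no-effect control and ±100 the full control effect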
How it was run: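 Fluorescence polarization competition: GST-tagged CIB1 (1 uM final) preincubated with compound 15 min at room temperature, then FITC-labelled alphaIIb peptide (100 nM final) added. After 15 min at room temperature, polarization read at Ex 480/Em 540.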

[5] = Primary qHTS for small molecule stabilizers of the endoplasmic reticulum resident proteome: Secreted ER Calcium Modulated Protein (SERCaMP) assay (AID 1508630); further: potency means the concentration at half of the fitted maximal effect; on activity change, negative = inhibition: on the % scale 0 is the no-effect control and ±100 the full control effect
How it was run: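 GLuc-SERCaMP-expressing SH-SY5Y cells, pretreated 16 h with compound, are challenged with thapsigargin to empty ER calcium stores; after 4 h, coelenterazine is added directly to the medium and luminescence is imaged.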

[6] = A High-Content qHTS Against Drug Library for the Identification of Small Molecules that Inhibit DYT1 Early Onset Primary Dystonia-Associated Cell Pathology (AID 1645839; calls by dose curve; further: series mostly up to about 46 µM)
How it was run: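 Flp-In T-REx 293 cells with tetracycline-inducible EGFP-delE hTOR1A (WT EGFP-hTOR1A as reference), 800 cells/well; compound added with tetracycline, 48 h at 37 C. Fixed, permeabilized cells imaged; %pathology (punctate TorsinA) primary, cell count counterscreen.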

[7] = target: Cytochrome P450 2D6 (Homo sapiens) (UniProt P10635); experiment: Cytochrome P450 family 2 subfamily D member 6 (CYP2D6) small molecule antagonists: luciferase biochemical (cell-free) qHTS assay (AID 1645840; active means well fitted curve in the direction sought with a large enough effect in the repeat runs; an effect the other way counts as inactive or inconclusive; further: nearly all actives have a fitted effect of over 55% in size; further: potency means the concentration at half of the fitted maximal effect; on activity change, negative = inhibition: series mostly up to about 57 µM; on the % scale 0 is the no-effect control and ±100 the full control effect)
How it was run: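 P450-Glo luminescent screen: recombinant CYP2D6 enzyme–proluciferin substrate mix preincubated with compound 10 min at room temperature, then NADPH regeneration added for 1 h at room temperature. Detection reagent added for 20 min; luciferin light read as relative luminescence units.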

[8] = target: Cytochrome P450 2C9 (Homo sapiens) (UniProt P11712); experiment: Cytochrome P450 family 2 subfamily C member 9 (CYP2C9) small molecule antagonists: luciferase biochemical (cell-free) qHTS assay (AID 1645842; active means well fitted curve in the direction sought with a large enough effect in the repeat runs; an effect the other way counts as inactive or inconclusive; further: nearly all actives have a fitted effect of over 55% in size; further: potency means the concentration at half of the fitted maximal effect; on activity change, negative = inhibition: series mostly up to about 57 µM; on the % scale 0 is the no-effect control and ±100 the full control effect)
How it was run: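 Luminescence, after 20 min with luciferin detection reagent, reflected CYP2C9 turnover during a 1 h NADPH-driven reaction at 37C. Enzyme-substrate mix contained 0.4% bovine serum albumin and was preincubated with compound 10 min at room temperature.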

[9] = Primary qHTS for inhibitors of nuclear receptor binding SET domain protein 2 (NSD2) in an isogenic RCH-ACV NSD2 p.E1099K mutant (9B) (AID 1645876); further: nearly all actives have a fitted effect of over 70% in size; further: potency means the concentration at half of the fitted maximal effect
[10] = Primary qHTS for inhibitors of nuclear receptor binding SET domain protein 2 (NSD2) in an RCH-ACV wild type WT cells (2C) (AID 1645877); further: on the % scale 0 is the no-effect control and ±100 the full control effect; nearly all actives have a fitted effect of over 70% in size

Sequence of Protein phosphatase 1D (Homo sapiens) (O15297 whole entry, looked up): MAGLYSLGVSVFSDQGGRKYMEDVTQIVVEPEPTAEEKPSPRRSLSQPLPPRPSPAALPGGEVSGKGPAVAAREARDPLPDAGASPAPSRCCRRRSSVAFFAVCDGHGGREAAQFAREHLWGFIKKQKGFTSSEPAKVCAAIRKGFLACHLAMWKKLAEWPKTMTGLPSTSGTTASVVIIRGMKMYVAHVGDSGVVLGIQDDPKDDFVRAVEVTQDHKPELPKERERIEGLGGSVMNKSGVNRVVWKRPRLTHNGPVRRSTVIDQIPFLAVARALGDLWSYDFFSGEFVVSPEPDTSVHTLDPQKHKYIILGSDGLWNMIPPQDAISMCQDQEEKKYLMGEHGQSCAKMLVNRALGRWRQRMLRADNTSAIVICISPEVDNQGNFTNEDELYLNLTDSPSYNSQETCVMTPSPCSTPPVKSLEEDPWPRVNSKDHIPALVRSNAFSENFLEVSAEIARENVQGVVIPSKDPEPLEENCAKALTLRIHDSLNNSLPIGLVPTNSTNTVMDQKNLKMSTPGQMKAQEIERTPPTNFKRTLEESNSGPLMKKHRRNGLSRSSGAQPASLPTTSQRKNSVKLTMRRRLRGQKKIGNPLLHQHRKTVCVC
Sequence of Cytochrome P450 2C9 (Homo sapiens) (P11712 whole entry, looked up): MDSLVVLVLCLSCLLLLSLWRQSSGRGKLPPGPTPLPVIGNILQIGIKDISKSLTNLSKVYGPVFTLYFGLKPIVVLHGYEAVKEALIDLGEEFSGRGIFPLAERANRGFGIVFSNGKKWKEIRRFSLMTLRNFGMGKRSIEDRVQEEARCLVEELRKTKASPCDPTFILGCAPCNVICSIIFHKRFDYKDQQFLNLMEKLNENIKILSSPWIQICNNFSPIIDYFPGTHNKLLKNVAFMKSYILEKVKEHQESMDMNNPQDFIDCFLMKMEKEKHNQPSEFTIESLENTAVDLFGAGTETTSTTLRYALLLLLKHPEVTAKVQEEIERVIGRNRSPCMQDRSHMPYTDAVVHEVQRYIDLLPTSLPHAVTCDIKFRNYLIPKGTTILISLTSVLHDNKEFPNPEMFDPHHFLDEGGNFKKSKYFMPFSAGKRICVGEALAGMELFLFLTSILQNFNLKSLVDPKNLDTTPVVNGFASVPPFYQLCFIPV
Sequence of Calcium and integrin-binding protein 1 (Homo sapiens) (Q99828 whole entry, looked up): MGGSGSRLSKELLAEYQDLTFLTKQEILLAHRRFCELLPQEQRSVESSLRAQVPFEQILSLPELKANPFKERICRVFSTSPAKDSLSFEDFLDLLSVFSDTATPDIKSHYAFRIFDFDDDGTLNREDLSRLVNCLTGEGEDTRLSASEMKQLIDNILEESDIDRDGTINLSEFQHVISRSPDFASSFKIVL
Sequence of Cytochrome P450 2D6 (Homo sapiens) (P10635 whole entry, looked up): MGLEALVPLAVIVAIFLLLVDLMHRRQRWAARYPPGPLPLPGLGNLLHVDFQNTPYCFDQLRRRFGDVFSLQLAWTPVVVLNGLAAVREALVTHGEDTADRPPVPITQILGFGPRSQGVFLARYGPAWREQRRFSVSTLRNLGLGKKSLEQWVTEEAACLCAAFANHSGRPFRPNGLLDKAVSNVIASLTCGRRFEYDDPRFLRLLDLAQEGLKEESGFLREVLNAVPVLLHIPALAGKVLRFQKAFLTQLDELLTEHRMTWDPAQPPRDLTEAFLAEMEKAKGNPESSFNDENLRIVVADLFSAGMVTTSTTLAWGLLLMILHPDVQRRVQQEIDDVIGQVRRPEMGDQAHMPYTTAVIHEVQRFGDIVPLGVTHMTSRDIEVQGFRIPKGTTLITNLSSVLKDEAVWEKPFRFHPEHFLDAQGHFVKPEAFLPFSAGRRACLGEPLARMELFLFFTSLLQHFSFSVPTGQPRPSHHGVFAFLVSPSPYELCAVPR

COc1cc(C(=O)N2CCCCCCC2)cc(OC)c1OC
inactive: Potency [1] | outcome [2] | outcome [3] | Potency [4] | Potency [5] | Potency [6] | Potency [7] | Potency [8] | Potency [9] | Potency [10]

CN(C)C(=O)Nc1ccc(Cl)c(Cl)c1
inactive: Potency [1] | outcome [2] | outcome [3] | Potency [4] | Potency [5] | Potency [6] | Potency [7] | Potency [8] | Potency [9] | Potency [10]

CC(C)Cn1cnc2c1c(=O)n(C)c(=O)n2C
inactive: Potency [1] | outcome [2] | outcome [3] | Potency [4] | Potency [5] | Potency [6] | Potency [7] | Potency [8] | Potency [9] | Potency [10]

COc1cc(C)nc(-n2nc(C)cc2OC)n1
inactive: Potency [1] | outcome [2] | outcome [3] | Potency [4] | Potency [5] | Potency [6] | Potency [7] | Potency [8] | Potency [9] | Potency [10]

COc1ccc(CCN(C)CCCN2CCc3cc(OC)c(OC)cc3CC2=O)cc1OC
inactive: Potency [1] | outcome [2] | outcome [3] | Potency [4] | Potency [5] | Potency [6] | Potency [7] | Potency [8] | Potency [9] | Potency [10]

C#C[C@]1(O)CC[C@H]2[C@@H]3CCC4=CC(=O)CC[C@@H]4[C@H]3CC[C@@]21CC
inactive: Potency [1] | outcome [2] | outcome [3] | Potency [4] | Potency [5] | Potency [6] | Potency [7] | Potency [9] | Potency [10]
active: Potency [8] 12.3 µM

O=S(=O)(O)c1ccc(O)cc1
inactive: Potency [1] | outcome [2] | outcome [3] | Potency [4] | Potency [5] | Potency [6] | Potency [7] | Potency [8] | Potency [9] | Potency [10]

CCOCCn1c(N2CCCN(C)CC2)nc2ccccc21
active: Potency [7] 6.92 µM
inactive: Potency [1] | outcome [2] | outcome [3] | Potency [4] | Potency [5] | Potency [6] | Potency [8] | Potency [9] | Potency [10]

O=C(CCCN1CC=C(n2c(=O)[nH]c3ccccc32)CC1)c1ccc(F)cc1
inactive: Potency [1] | outcome [2] | outcome [3] | Potency [4] | Potency [6] | Potency [8] | Potency [9] | Potency [10]
active: Potency [5] 25.1 µM | Potency [7] 0.246 µM

O=C(Oc1cccc2cccnc12)c1ccccc1
inactive: Potency [1] | outcome [2] | outcome [3] | Potency [4] | Potency [5] | Potency [6] | Potency [7] | Potency [8] | Potency [9] | Potency [10]

CCCCCCCCCCCCCCCCO
inactive: Potency [1] | outcome [2] | outcome [3] | Potency [4] | Potency [5] | Potency [6] | Potency [7] | Potency [8] | Potency [9] | Potency [10]

CCc1cc(Cl)c(OC)c(C(=O)NC[C@@H]2CCCN2CC)c1O
inactive: Potency [1] | outcome [2] | outcome [3] | Potency [4] | Potency [5] | Potency [6] | Potency [8]

C=C[C@@]1(C)CC(=O)[C@]2(O)[C@@]3(C)[C@@H](O)CCC(C)(C)[C@@H]3[C@H](O)[C@H](OC(C)=O)[C@@]2(C)O1
active: Potency [9] 0.841 µM
inactive: Potency [1] | outcome [2] | outcome [3] | Potency [4] | Potency [5] | Potency [6] | Potency [7]

Cc1cccc(C)c1NC(=O)CN1CCCC1
active: Potency [7] 12.3 µM
inactive: Potency [1] | outcome [2] | outcome [3] | Potency [4] | Potency [5] | Potency [6] | Potency [8] | Potency [9] | Potency [10]

Cc1cccc(C)c1NC(=O)CN1CCCCCC1
active: Potency [7] 11 µM
inactive: Potency [1] | outcome [2] | outcome [3] | Potency [4] | Potency [5] | Potency [6] | Potency [8] | Potency [9] | Potency [10]

Cc1cc(-c2ccccc2)nnc1NCCN1CCOCC1
active: Potency [7] 4.9 µM
inactive: Potency [1] | outcome [2] | outcome [3] | Potency [4] | Potency [5] | Potency [6] | Potency [8] | Potency [9] | Potency [10]

CCNC(=O)/C=C/c1cccc(Br)c1
inactive: Potency [1] | outcome [2] | outcome [3] | Potency [4] | Potency [5] | Potency [6] | Potency [7] | Potency [8] | Potency [10]

O=C1c2cccc3c2[C@H](CCC3)CN1[C@@H]1CN2CCC1CC2
inactive: Potency [1] | outcome [2] | outcome [3] | Potency [4] | Potency [5] | Potency [6] | Potency [8]

C[C@@H](O)[C@H]1C(=O)N2C(C(=O)O)=C(S[C@@H]3CN[C@H](CNS(N)(=O)=O)C3)[C@H](C)[C@H]12
inactive: Potency [1] | outcome [2] | outcome [3] | Potency [4] | Potency [5] | Potency [6] | Potency [7] | Potency [9] | Potency [10]
active: Potency [8] 11 µM

COC(=O)C(c1ccccc1Cl)N1CCc2sccc2C1 (stereo not given)
inactive: Potency [1] | outcome [2] | outcome [3] | Potency [4] | Potency [5] | Potency [6] | Potency [9] | Potency [10]
active: Potency [7] 17.4 µM

OC(C#CCN1CCCC1)(c1ccccc1)c1ccccc1
inactive: Potency [1] | outcome [2] | outcome [3] | Potency [4] | Potency [5] | Potency [6] | Potency [9] | Potency [10]
active: Potency [7] 12.3 µM | Potency [8] 8.71 µM

CCN[C@@H]1C[C@H](N)[C@@H](OC2OC(CN)=CCC2N)[C@H](O)[C@H]1O[C@H]1OC[C@](C)(O)[C@H](NC)[C@H]1O (stereo not given in full)
inactive: activity change, negative = inhibition [1] -11.3% [at 0.505 µM] | activity change, negative = inhibition [2] -2.47% [at 0.575 µM] | activity change [3] -7.05% [at 0.0343 µM] | activity change, negative = inhibition [4] 1.28% [at 1.07 µM] | activity change, negative = inhibition [5] -24.8% [at 0.478 µM] | % pathology change, negative = correction [6] 3.5% [at 0.369 µM] | activity change, negative = inhibition [7] 2.45% [at 0.91 µM] | activity change, negative = inhibition [8] 10% [at 0.91 µM] | outcome [9] inactive [at 0.588 µM] | activity change, negative = cell killing [10] 2.3% [at 0.588 µM]
